Assay results as given in PubChem BioAssay AID1159580 (chemical genetic matrix, 2015).
In all, about 5,500 compounds went through this assay and about 2,000 (36%) were called active. Roughly 18% stayed inconclusive and do not appear here. Rule as the data show it: active = normalized growth mostly below about 0.91 (no sharp cut-off); inconclusive = no clear call, values can overlap the other calls; inactive = mostly above about 0.92. The list shows a part of the results.

Experiment: chemical genetic growth profiling, strain panel (AID 1159580);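 also: tested at 20 µM; growth read once vehicle control cultures reached saturation at 30 °C; 1 = growth at the plate median or of vehicle wells; lower values mean less growth of the strain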
Conditions: growth OD

Measured: normalized growth

CC1(C)O[C@@H]2CC3C4CCC5=CC(=O)C=C[C@]5(C)[C@@]4(F)[C@@H](O)C[C@]3(C)[C@]2(C(=O)CO)O1 (some centres not stated)
inactive: S. cerevisiae deletion strains, locus YJR075W, strain HOC1, stronger effect = lower value 1.01 | S. cerevisiae deletion strains, locus YKL009W, strain mrt4, stronger effect = lower value 1.01 | S. cerevisiae deletion strains, locus YKL068W, stronger effect = lower value 0.999 | S. cerevisiae deletion strains, locus YKL085W, strain MDH1 (second series), stronger effect = lower value 0.996 | S. cerevisiae deletion strains, locus YKL085W, strain MDH1, stronger effect = lower value 0.996 | S. cerevisiae deletion strains, locus YKL160W, strain elf1, stronger effect = lower value 0.968 | S. cerevisiae deletion strains, locus YKL190W, strain CNB1, stronger effect = lower value 1.02 | S. cerevisiae deletion strains, locus YKR001C, strain vps1, stronger effect = lower value 1.01 | S. cerevisiae deletion strains, locus YKR026C, strain gcn3, stronger effect = lower value 1.01 | S. cerevisiae deletion strains, locus YKR091W, strain srl3, stronger effect = lower value 0.992 | S. cerevisiae deletion strains, locus YLL001W, strain dnm1, stronger effect = lower value 1.01 | S. cerevisiae deletion strains, locus YLL026W, stronger effect = lower value 0.982 | S. cerevisiae deletion strains, locus YLL041C, strain sdh2, stronger effect = lower value 0.999 | S. cerevisiae deletion strains, locus YLR027C, strain aat2, stronger effect = lower value 1 | S. cerevisiae deletion strains, locus YLR039C, strain RIC1, stronger effect = lower value 1.01 | S. cerevisiae deletion strains, locus YLR058C, strain SHM2, stronger effect = lower value 1.02 | S. cerevisiae deletion strains, locus YLR102C, strain apc9, stronger effect = lower value 0.998 | S. cerevisiae deletion strains, locus YLR113W, strain HOG1, stronger effect = lower value 0.984 | S. cerevisiae deletion strains, locus YLR221C, strain rsa3, stronger effect = lower value 0.974 | S. cerevisiae deletion strains, locus YLR258W, strain gsy2, stronger effect = lower value 0.979 | S. cerevisiae deletion strains, locus YLR262C, strain YPT6 (second series), stronger effect = lower value 1.01 | S. cerevisiae deletion strains, locus YLR262C, strain YPT6, stronger effect = lower value 1.03 | S. cerevisiae deletion strains, locus YLR268W, strain sec22, stronger effect = lower value 1 | S. cerevisiae deletion strains, locus YLR320W, strain mms22, stronger effect = lower value 0.96 | S. cerevisiae deletion strains, locus YLR330W, strain CHS5, stronger effect = lower value 1.01 | S. cerevisiae deletion strains, locus YLR342W, strain FKS1 (second series), stronger effect = lower value 1.01 | S. cerevisiae deletion strains, locus YLR342W, strain FKS1, stronger effect = lower value 0.986 | S. cerevisiae deletion strains, locus YLR357W, strain rsc2, stronger effect = lower value 0.948 | S. cerevisiae deletion strains, locus YLR370C, strain arc18, stronger effect = lower value 0.996 | S. cerevisiae deletion strains, locus YLR371W, strain rom2, stronger effect = lower value 0.995 | S. cerevisiae deletion strains, locus YLR384C, strain iki3, stronger effect = lower value 0.995 | S. cerevisiae deletion strains, locus YLR418C, strain cdc73, stronger effect = lower value 0.967 | S. cerevisiae deletion strains, locus YML016C, strain PPZ1, stronger effect = lower value 1.01 | S. cerevisiae deletion strains, locus YML032C, strain rad52, stronger effect = lower value 0.997 | S. cerevisiae deletion strains, locus YML120C, strain ndi1, stronger effect = lower value 0.995 | S. cerevisiae deletion strains, locus YML124C, strain tub3, stronger effect = lower value 1.01 | S. cerevisiae deletion strains, locus YMR058W, strain fet3, stronger effect = lower value 1 | S. cerevisiae deletion strains, locus YMR078C, strain ctf18, stronger effect = lower value 0.995 | S. cerevisiae deletion strains, locus YMR125W, strain sto1, stronger effect = lower value 0.992 | S. cerevisiae deletion strains, locus YMR129W, stronger effect = lower value 1.01 | S. cerevisiae deletion strains, locus YMR205C, strain PFK2, stronger effect = lower value 0.961 | S. cerevisiae deletion strains, locus YMR223W, strain ubp8, stronger effect = lower value 1.01 | S. cerevisiae deletion strains, locus YMR231W, strain pep5, stronger effect = lower value 0.998 | S. cerevisiae deletion strains, locus YMR263W, strain SAP30, stronger effect = lower value 1 | S. cerevisiae deletion strains, locus YMR307W, strain GAS1, stronger effect = lower value 0.998 | S. cerevisiae deletion strains, locus YNL067W, strain RPL9B, stronger effect = lower value 1.02 | S. cerevisiae deletion strains, locus YNL071W, strain lat1, stronger effect = lower value 1 | S. cerevisiae deletion strains, locus YNL128W, strain TEP1, stronger effect = lower value 1.02 | S. cerevisiae deletion strains, locus YNL153C, strain GIM3, stronger effect = lower value 1.01 | S. cerevisiae deletion strains, locus YNL183C, strain NPR1, stronger effect = lower value 0.955 | S. cerevisiae deletion strains, locus YNL209W, strain ssb2, stronger effect = lower value 1 | S. cerevisiae deletion strains, locus YNL233W, strain BNI4, stronger effect = lower value 1.01 | S. cerevisiae deletion strains, locus YNL248C, strain rpa49, stronger effect = lower value 0.991 | S. cerevisiae deletion strains, locus YNL250W, strain rad50, stronger effect = lower value 0.993 | S. cerevisiae deletion strains, locus YNL271C, strain bni1, stronger effect = lower value 1.01 | S. cerevisiae deletion strains, locus YNL298W, strain CLA4, stronger effect = lower value 1.01 | S. cerevisiae deletion strains, locus YNL307C, strain MCK1, stronger effect = lower value 1 | S. cerevisiae deletion strains, locus YNL322C, strain KRE1 (second series), stronger effect = lower value 0.961 | S. cerevisiae deletion strains, locus YNL322C, strain KRE1, stronger effect = lower value 1.01 | S. cerevisiae deletion strains, locus YNR049C, strain mso1, stronger effect = lower value 1.01 | S. cerevisiae deletion strains, locus YNR052C, strain pop2, stronger effect = lower value 1 | S. cerevisiae deletion strains, locus YOL006C, strain TOP1, stronger effect = lower value 1.02 | S. cerevisiae deletion strains, locus YOL012C, strain htz1 0.691 | S. cerevisiae deletion strains, locus YOL147C, strain pex11, stronger effect = lower value 1.01 | S. cerevisiae deletion strains, locus YOR001W, strain rrp6, stronger effect = lower value 1 | S. cerevisiae deletion strains, locus YOR061W, strain CKA2, stronger effect = lower value 1.01 | S. cerevisiae deletion strains, locus YOR069W, strain VPS5, stronger effect = lower value 1.02 | S. cerevisiae deletion strains, locus YOR070C, strain gyp1, stronger effect = lower value 0.994 | S. cerevisiae deletion strains, locus YOR080W, strain dia2, stronger effect = lower value 0.998 | S. cerevisiae deletion strains, locus YOR083W, strain WHI5, stronger effect = lower value 0.956 | S. cerevisiae deletion strains, locus YOR106W, strain vam3, stronger effect = lower value 0.966 | S. cerevisiae deletion strains, locus YOR136W, strain idh2, stronger effect = lower value 0.998 | S. cerevisiae deletion strains, locus YOR144C, strain elg1, stronger effect = lower value 1.01 | S. cerevisiae deletion strains, locus YOR184W, strain ser1, stronger effect = lower value 0.99 | S. cerevisiae deletion strains, locus YOR231W, strain MKK1, stronger effect = lower value 0.981 | S. cerevisiae deletion strains, locus YOR265W, strain rbl2, stronger effect = lower value 0.985 | S. cerevisiae deletion strains, locus YOR270C, strain vph1, stronger effect = lower value 1.04 | S. cerevisiae deletion strains, locus YOR290C, strain snf2, stronger effect = lower value 0.979 | S. cerevisiae deletion strains, locus YOR316C, strain cot1, stronger effect = lower value 0.994 | S. cerevisiae deletion strains, locus YPL051W, strain arl3, stronger effect = lower value 0.976 | S. cerevisiae deletion strains, locus YPL055C, strain LGE1, stronger effect = lower value 1.05 | S. cerevisiae deletion strains, locus YPL078C, strain atp4, stronger effect = lower value 0.992 | S. cerevisiae deletion strains, locus YPL106C, strain sse1, stronger effect = lower value 0.923 | S. cerevisiae deletion strains, locus YPL240C, strain hsp82, stronger effect = lower value 1 | S. cerevisiae deletion strains, locus YPL241C, strain CIN2, stronger effect = lower value 1.01 | S. cerevisiae deletion strains, locus YPL256C, strain CLN2, stronger effect = lower value 0.97 | S. cerevisiae deletion strains, locus YPR119W, strain clb2, stronger effect = lower value 0.994 | S. cerevisiae deletion strains, locus YPR141C, strain kar3, stronger effect = lower value 0.998 | S. cerevisiae deletion strains, locus YPR163C, strain tif3, stronger effect = lower value 1.01 | S. cerevisiae deletion strains, locus YPR167C, strain met16, stronger effect = lower value 0.997 | S. cerevisiae deletion strains, strain wtn01, stronger effect = lower value 0.989 | S. cerevisiae strains, strain wild type, stronger effect = lower value 1.01
